{
  "source": "PubChem BioAssay (Tox21)",
  "note": "Records with an inconclusive call do not appear. Values without a mark were called inactive. Calls of active or inactive are those of the source. Calls come from the whole dose curve; as a rule, active = well fitted cell-killing curve with a large enough effect in the repeat runs; inconclusive = weak or mixed curves, or effect the other way; inactive = flat fitted curve, though single readings scatter. % is set by controls: 0 for no effect and ±100 for the full control effect; potency is the fitted concentration of half-maximal effect.",
  "data": [
    {"assay": "Nuclear factor erythroid 2-related factor 2/antioxidant responsive element (Nrf2/ARE) small molecule agonists: qHTS cell viability counter screen in human keratinocytes (AID 1919968); note: nearly all actives have a fitted effect of over 55% in size", "conditions": "KeratinoSens HaCaT ARE cells viability, CellTiter-Fluor, 24 h; series mostly up to 92.4 µM; activity change, negative = cytotoxicity: at the top concentration", "method_in_brief": "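After a 5 h attachment period, ARE-reporter keratinocytes were dosed with compounds in DMSO and then cultured 23 h at 37 C. Cell viability came from CellTiter-Fluor signal read after a further 1 h.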", "values": [
      {"smiles": "O=C(O)c1cc(C(=O)O)c(C(=O)O)cc1C(=O)O", "activity change, negative = cytotoxicity": "0.361%"},
      {"smiles": "O=S(=O)(O)c1ccc(N=Nc2c(O)ccc3ccccc23)cc1", "Potency": "61.1 µM (active)"},
      {"smiles": "COS(=O)(=O)C(F)(F)F", "activity change, negative = cytotoxicity": "0.491%"},
      {"smiles": "O=C(NS(=O)(=O)/C=C/c1ccccc1)c1ccc(F)cc1Cl", "activity change, negative = cytotoxicity": "0.2%"},
      {"smiles": "CC(C)(Sc1cc(C(C)(C)C)c(O)c(C(C)(C)C)c1)Sc1cc(C(C)(C)C)c(O)c(C(C)(C)C)c1", "activity change, negative = cytotoxicity": "10.2% [at 42.5 µM]"},
      {"smiles": "Nc1c(N=Nc2ccc(-c3ccc(N=Nc4cc(S(=O)(=O)O)c5ccccc5c4N)cc3)cc2)cc(S(=O)(=O)O)c2ccccc12", "Potency": "30.6 µM (active)"},
      {"smiles": "CC(C)NCCCC1(C(N)=O)c2ccccc2-c2ccccc21", "activity change, negative = cytotoxicity": "-4.19% [at 42.5 µM]"},
      {"smiles": "CCCCCc1ccc(N)cc1", "activity change, negative = cytotoxicity": "2.92%"},
      {"smiles": "CC/C=C\\CCOC(=O)c1ccccc1O", "activity change, negative = cytotoxicity": "2.4%"},
      {"smiles": "CCCCCCCCCCCCCCNCCO", "Potency": "26.6 µM (active)"},
      {"smiles": "O=C1OC(O)C(C(Cl)Cl)=C1Cl", "note": "(configuration not stated)", "Potency": "63 µM (active)"},
      {"smiles": "Cc1cc2c(s1)Nc1ccccc1N=C2N1CCN(C)CC1", "activity change, negative = cytotoxicity": "-0.91% [at 42.5 µM]"},
      {"smiles": "CC1(C)CC(OC(=O)CCCCCCCCC(=O)OC2CC(C)(C)NC(C)(C)C2)CC(C)(C)N1", "activity change, negative = cytotoxicity": "-0.0002% [at 19 µM]"},
      {"smiles": "C=CC(=O)OCCOCCOC(=O)C=C", "Potency": "54.7 µM (active)"},
      {"smiles": "FC(F)(F)C(F)(F)C(F)(F)C(F)(F)C(F)(F)C(F)(F)C(F)(F)C(F)(F)Br", "activity change, negative = cytotoxicity": "-6.09% [at 42.5 µM]"},
      {"smiles": "C=CC(=O)OCCOCC(CC)(COCCOC(=O)C=C)COCCOC(=O)C=C", "Potency": "31.9 µM (active)"},
      {"smiles": "C[C@H]1O[C@H](O[C@H]2[C@H](O)[C@@H](O)[C@@H](O[C@H]3[C@H](O)[C@@H](O)[C@H](O)O[C@@H]3CO)O[C@@H]2CO)[C@H](O)[C@@H](O)[C@@H]1N[C@H]1C=C(CO)[C@@H](O)[C@H](O)[C@H]1O", "activity change, negative = cytotoxicity": "1.04% [at 42.5 µM]"}
    ]}
  ]
}
